Source: PubChem
Rows were chosen to be rich in hits. Some 0.29% of all compounds tested hit in one or more screens of this group.
Yp Topo-I inh: Yersinia pestis topoisomerase I inhibitors, primary screen, biochemical, cleavage product accumulation, plate reader, single point | AID 504884, 2011 | actives 0.064% (n = 360,000) | Y. pestis Topo-I cleavage product accumulation | activity, % at 10 µM | DNA topoisomerase I (Yersinia pestis CO92); in the data active means activity above about 50%, passing the limit was not always enough
BH1578 lux ind: inducers of Vibrio cholerae quorum light production without autoinducers, primary screen, BH1578 luxS cqsA deficient, single point; V. cholerae BH1578 lux reporter, luminescence, 6 h; activation, % at 18.7 µM; actives 0.16% (n = 350,000); in the data active means activation mostly above about 9.7%, no sharp cut-off
Mtb hypoxia inh: PubChem AID 1159583 | M. tuberculosis hypoxia-regulated fluorescent reporter, fluorescence | actives 0.1% (n = 300,000) | fluorescence inhibition, % (no concentration beside the values); in the data active means fluorescence inhibition mostly above about 23%, no sharp cut-off; inactive means mostly below about 17%
The depositor's hits bear a star; ! = not confirmed by another sample.

What do the screens show for `O=[N+]([O-])c1ccccc1S(=O)(=O)Nc1ccc(S(=O)(=O)Nc2nccs2)cc1`?
Yp Topo-I inh: 5; BH1578 lux ind: 0; Mtb hypoxia inh: 66*

What do the screens show for `COc1cc(N=Nc2ccc3ccccc3c2)ccc1O`?
Yp Topo-I inh: -4; BH1578 lux ind: 0; Mtb hypoxia inh: -3

How did CN(Cc1c(F)cccc1Cl)C(=O)c1ccc(COc2ccccc2)cc1 do in these assays?
Yp Topo-I inh: 55*; BH1578 lux ind: inactive; Mtb hypoxia inh: 7

What do the screens show for `COc1ccc(S(=O)(=O)NCC(c2ccc(C)cc2)N2CCN(C)CC2)cc1` (configuration not stated)?
Yp Topo-I inh: -7; BH1578 lux ind: inactive; Mtb hypoxia inh: 0

Results for O=C(O)CC1SC(=NN=C2CCCCCCC2)N(c2ccccc2)C1=O (configuration not stated) ?
Mtb hypoxia inh: 10

Results for C/C(=N\NC(=O)c1cccc(S(=O)(=O)N2CCCC2)c1)c1ccc(OCC(=O)N(C)C)cc1 ?
Yp Topo-I inh: 8; BH1578 lux ind: -2

Results for CCOC(=O)/C(C#N)=C/C=C1\C=Cc2ccccc2N1CC ?
Yp Topo-I inh: 11; BH1578 lux ind: 0; Mtb hypoxia inh: 43*

How did O=C(Nc1ccc(F)c(F)c1)C1CCN(S(=O)(=O)c2cccs2)CC1 do in these assays?
Yp Topo-I inh: -1; BH1578 lux ind: inactive; Mtb hypoxia inh: 4

What do the screens show for `COc1ccccc1C(=O)Nc1cccc(NC(=O)c2ccccc2C)c1`?
Yp Topo-I inh: 5; BH1578 lux ind: 0

How did C=C(C)[C@H]1CC=C(C)C(=NNC(=O)CNc2ccccc2OC)C1 do in these assays?
Mtb hypoxia inh: 1

How did CC(=O)Nc1cccc(C(C)=NNS(=O)(=O)c2ccccc2)c1 do in these assays?
Mtb hypoxia inh: -4

How did CC(=NOCC(=O)Nc1ccc(OC(F)(F)F)cc1)c1ccc2c(c1)OCCO2 do in these assays?
Mtb hypoxia inh: -1

How did O=C(CC1SC(=O)NC1=O)Nc1ccc(Cl)cc1 (configuration not stated) do in these assays?
Yp Topo-I inh: 3; BH1578 lux ind: 4; Mtb hypoxia inh: 3

What do the screens show for `CCCCn1c(=O)[nH]c(=O)c2c1nc(-c1ccc(-c3ccc(F)cc3)o1)n2C`?
Mtb hypoxia inh: 37*

What do the screens show for `O=C(NCC(F)(F)F)Nc1ccccn1`?
Yp Topo-I inh: 1; BH1578 lux ind: 2; Mtb hypoxia inh: 5

What do the screens show for `Fc1cccc(CON=Cc2c(-c3ccccc3)nc3ccc(Cl)cn23)c1`?
Mtb hypoxia inh: 38*

How did ON=C1CCCc2ccccc21 do in these assays?
Mtb hypoxia inh: 2

What do the screens show for `O=c1cc(O)c2ccc(O)cc2o1`?
Yp Topo-I inh: -1; BH1578 lux ind: 0

Results for C=CCOc1cccc(C2C(C(=O)c3cc4ccccc4o3)=C(O)C(=O)N2c2cc(C)on2)c1 (configuration not stated) ?
Yp Topo-I inh: 69*; BH1578 lux ind: inactive; Mtb hypoxia inh: -8

Results for CCCn1c(O)c(N=N)c2ccccc21 ?
Yp Topo-I inh: -9; BH1578 lux ind: active; Mtb hypoxia inh: -9

How did C=CCC(CC(=O)NC(CO)Cc1ccccc1)C(=O)NC(COC(=O)C(CC=C)Cc1ccc(F)cc1)Cc1c[nH]c2ccccc12 (configuration not stated) do in these assays?
Mtb hypoxia inh: 36*!

How did CC(=O)Nc1ccc(NC(=O)c2cc([N+](=O)[O-])cc([N+](=O)[O-])c2)cc1 do in these assays?
Yp Topo-I inh: 2; BH1578 lux ind: 0; Mtb hypoxia inh: 6

How did COc1cc(C2/C(=C(\O)c3ccc4c(c3)OCCO4)C(=O)C(=O)N2Cc2ccco2)ccc1O (configuration not stated) do in these assays?
Yp Topo-I inh: 1; BH1578 lux ind: -4; Mtb hypoxia inh: -3

What do the screens show for `Cn1nc(C(=O)OCC(=O)NCCc2ccccc2)c2ccccc2c1=O`?
Yp Topo-I inh: 12; BH1578 lux ind: inactive; Mtb hypoxia inh: 9

How did Cc1cc(C)n(C(=O)c2ccc([N+](=O)[O-])cc2Cl)n1 do in these assays?
Yp Topo-I inh: -5; BH1578 lux ind: 0; Mtb hypoxia inh: 9

How did O=C(Nc1ccccc1N1CCCCC1)c1cccc(OC(F)F)c1 do in these assays?
Yp Topo-I inh: 57*; BH1578 lux ind: 0; Mtb hypoxia inh: 15

How did CCCCCCCCNS(=O)(=O)CCNCc1ccccc1OC do in these assays?
Yp Topo-I inh: 53*; BH1578 lux ind: 0

What do the screens show for `CCN(CC)C(=O)C1(P(=O)(c2ccccc2)c2ccccc2)CCC1`?
Yp Topo-I inh: -2; BH1578 lux ind: -1; Mtb hypoxia inh: 4

How did C=CCNC(=S)Nc1sc2c(c1C(=O)OCC)CC(C(C)C)OC2 (configuration not stated) do in these assays?
Yp Topo-I inh: 1; BH1578 lux ind: inactive; Mtb hypoxia inh: 5

How did CC(C)C(=O)Nc1cccc(COc2ccc(CN(Cc3ccccc3)C(=O)OC(C)(C)C)cc2)c1 do in these assays?
Yp Topo-I inh: 53*; BH1578 lux ind: inactive

Results for O=C(c1cc(COc2c(F)cccc2F)on1)N(Cc1ccccc1)CC1CC1 ?
Yp Topo-I inh: 64*; BH1578 lux ind: 0; Mtb hypoxia inh: 10

Results for COCCN(C(=O)COC(=O)c1nc(Cl)ccc1Cl)c1c(N)n(Cc2ccccc2)c(=O)[nH]c1=O ?
Yp Topo-I inh: 4; BH1578 lux ind: inactive; Mtb hypoxia inh: -4

How did O=C(NCC1CCCO1)c1coc2nc3ccccc3nc12 (configuration not stated) do in these assays?
Yp Topo-I inh: 0; BH1578 lux ind: active; Mtb hypoxia inh: 4

How did Cc1cc(O)c(C(C)C)cc1N=Nc1ccccc1C(=O)O do in these assays?
Yp Topo-I inh: 2; BH1578 lux ind: 0; Mtb hypoxia inh: 51*

How did COc1ccc(NC(=O)COC(=O)c2ccc(N3CCCC3=O)cc2)cc1 do in these assays?
Yp Topo-I inh: -4; BH1578 lux ind: inactive; Mtb hypoxia inh: 4

What do the screens show for `Cc1ccc(NC(=O)C2(C)CCCN(C(C)C)C2)cc1C` (configuration not stated)?
Yp Topo-I inh: -6; BH1578 lux ind: 0

What do the screens show for `Cc1ccc(SCc2cc(=O)[nH]c(Nc3nc(C)c4ccc(C)cc4n3)n2)cc1`?
Yp Topo-I inh: 113*; BH1578 lux ind: 0; Mtb hypoxia inh: -6

Results for COc1ccc(CNc2nc3nc(C)c(Cl)c(=O)n3[nH]2)cc1 ?
Yp Topo-I inh: 1; BH1578 lux ind: 0; Mtb hypoxia inh: 23*

What do the screens show for `CCc1nc(NCCN2CCOCC2)c2oc3ccccc3c2n1`?
Yp Topo-I inh: 3; BH1578 lux ind: inactive; Mtb hypoxia inh: 2

How did CN(C)Cc1c(C(=O)NN=Cc2ccco2)nnn1-c1nonc1N do in these assays?
Mtb hypoxia inh: 7

Results for Cc1cccc(CN(C)CCc2ccccn2)c1 ?
Yp Topo-I inh: 13; BH1578 lux ind: inactive; Mtb hypoxia inh: 0

What do the screens show for `COc1ccc(C2(SCC(N)C(=O)O)c3ccccc3-c3ccccc32)cc1` (configuration not stated)?
Yp Topo-I inh: 3; BH1578 lux ind: -1

What do the screens show for `CCCCCCSc1ccc(C2C3C(=O)N(CC)C(=O)C3[C@]3(C(=O)OC)CCCCN23)cc1OC` (some centres not stated)?
Mtb hypoxia inh: 6

Results for O=C1C2C3C=CC(CC3)C2C(=O)N1N=Cc1ccc(O)cc1 (configuration not stated) ?
Mtb hypoxia inh: -4

How did CC1CN(C(C)CO)C(=O)c2cc(NC(=O)CCCCCC(=O)Nc3ccccc3N)ccc2OC1CN(C)Cc1ccncc1 (configuration not stated) do in these assays?
Mtb hypoxia inh: 15
